Experimental data from a collection of fitness landscapes (doi:10.1126/science.1257360).
In all, about 140,000 sequences were measured (“enrichment ratio after two sorts for PhoP signalling”: median about 0, highest 2% from about 11 on). The sample as a whole holds a higher share of the highest values than the screen did.

B1: PhoQ; a variant is named by its letters at X, in order, P23837 (parent)
chain: MKKLLRLFFPLSLRVRFLLATAAVVLVLSLAYGMVALIGYSVSFDKTTFRLLRGESNLFYTLAKWENNKLHVELPENIDKQSPTMTLIYDENGQLLWAQRDVPWLMKMIQPDWLKSNGFHEIEADVNDTSLLLSGDHSIQQQLQEVREDDDDAEMTHSVAVNVYPATSRMPKLTIVVVDTIPVELKSSYMVWSWFIYVLSANLLLVIPLLWVAAWWSLRPIEALAKEVRELEEHNRELLNPATTRELTSLVRNLNRLLKSERERYDKYRTTLTDLTHSLKTPLXXLQXXLRSLRSEKMSVSDAEPVMLEQISRISQQIGYYLHRASMRGGTLLSRELHPVAPLLDNLTSALNKVYQRKGVNISLDISPEISFVGEQNDFVEVMGNVLDNACKYCLEFVEISARQTDEHLYIVVEDDGPGIPLSKREVIFDRGQRVDTLRPGQGVGLAVAREITEQYEGKIVAGESMLGGARMEVIFGRQHSAPKDE

Variants of: B1
Test: enrichment ratio after two sorts for PhoP signalling (ratio (wild type AVST 3.29)); higher = more functional
Conditions: with PhoP (E. coli)

| Variant | enrichment ratio |
| --- | --- |
| IHWP | ≤ 0.25 |
| WMPW | ≤ 0.25 |
| DDPW | ≤ 0.25 |
| WIPR | ≤ 0.25 |
| GRSL | ≤ 0.25 |
| TCMS | 10.9 |
| TCIV | ≤ 0.25 |
| TCMI | 15 |
| KCMH | ≤ 0.25 |
| TCMV | 14.6 |
| KCMA | ≤ 0.25 |
| TCMA | 15.5 |
| TCMD | ≤ 0.25 |
| HCMH | ≤ 0.25 |
| TCWV | 2.38 |
| FCMA | 5.8 |
| TCMH | 15.1 |
| FRCS | ≤ 0.25 |
| HLCG | ≤ 0.25 |
| TQVV | 4.23 |
| LDFE | ≤ 0.25 |
| SIYM | 0.397 |
| FWIR | ≤ 0.25 |
| LPTL | ≤ 0.25 |
| AFEF | ≤ 0.25 |

| Variant | enrichment ratio |
| --- | --- |
| SVVF | ≤ 0.25 |
| FPHE | ≤ 0.25 |
| KSNV | ≤ 0.25 |
| TYMF | ≤ 0.25 |
| VCTG | 0.404 |
| KCTG | ≤ 0.25 |
| TCVG | ≤ 0.25 |
| TCMG | 11.4 |
| TCNV | 16.2 |
| TCTG | 20 |
| FCMF | 0.805 |
| KCNV | ≤ 0.25 |
| TCMF | 26.2 |
| TCIG | ≤ 0.25 |
| IPQW | ≤ 0.25 |
| TEEP | ≤ 0.25 |
| KVAI | ≤ 0.25 |
| VSKE | ≤ 0.25 |
| LVPE | ≤ 0.25 |
| KFTM | ≤ 0.25 |
| VECA | 3.45 |
| FAFY | ≤ 0.25 |
| SNSG | 10.7 |
| GRCQ | ≤ 0.25 |
| DDFY | ≤ 0.25 |

| Variant | enrichment ratio |
| --- | --- |
| TGSW | ≤ 0.25 |
| RFSN | 0.949 |
| TCWG | ≤ 0.25 |
| TCGG | 21.5 |
| TCFK | ≤ 0.25 |
| TCHQ | 23.4 |
| TCVC | ≤ 0.25 |
| TCHP | ≤ 0.25 |
| WFIY | ≤ 0.25 |
| HKKD | ≤ 0.25 |
| VKAH | ≤ 0.25 |
| AFQW | ≤ 0.25 |
| SKSF | ≤ 0.25 |
| SKAM | 28 |
| SKRM | ≤ 0.25 |
| SKIC | 30.5 |
| SKIM | 20.9 |
| SKPM | ≤ 0.25 |
| HKSM | ≤ 0.25 |
| SKFC | ≤ 0.25 |
| SKRC | ≤ 0.25 |
| SKGM | ≤ 0.25 |
| SKSM | 14 |
| SKSK | ≤ 0.25 |
| AFGE | ≤ 0.25 |

| Variant | enrichment ratio |
| --- | --- |
| KDQH | ≤ 0.25 |
| EESA | ≤ 0.25 |
| NRWG | ≤ 0.25 |
| FGTG | ≤ 0.25 |
| MKMF | ≤ 0.25 |
| TNYM | 1.85 |
| ANGW | 11.4 |
| NVGW | ≤ 0.25 |
| AVGD | ≤ 0.25 |
| AIGW | 11.4 |
| AVGW | 12.2 |
| AGGW | 0.253 |
| AHGW | ≤ 0.25 |
| VHGW | ≤ 0.25 |
| ANHW | ≤ 0.25 |
| RGVW | ≤ 0.25 |
| GKNA | ≤ 0.25 |
| CIQI | ≤ 0.25 |
| VWKV | ≤ 0.25 |
| QAIG | ≤ 0.25 |
| WRVK | ≤ 0.25 |
| MGME | 13 |
| MGMG | 42.5 |
| MGMW | ≤ 0.25 |
| MGTG | ≤ 0.25 |

| Variant | enrichment ratio |
| --- | --- |
| MGMY | ≤ 0.25 |
| MGWG | 0.67 |
| LMNI | ≤ 0.25 |
| NSSL | ≤ 0.25 |
| SDSL | 0.277 |
| ASSL | 11.7 |
| QSSL | 9.11 |
| TSSL | 13.7 |
| SSSL | 12.5 |
| KSSL | ≤ 0.25 |
| FSSL | ≤ 0.25 |
| VRSL | ≤ 0.25 |
| SYTR | ≤ 0.25 |
| VVCY | ≤ 0.25 |
| GKAF | ≤ 0.25 |
| SEFA | 1.84 |
| SEVC | 9.44 |
| SLVI | 2.14 |
| SEFE | 4.76 |
| SEGG | 9.05 |
| SCVR | 1.05 |
| SEVR | 12.1 |
| SEFG | 15.8 |
| SEVI | 12.2 |
| SEVG | 25.6 |

| Variant | enrichment ratio |
| --- | --- |
| SLVR | 0.339 |
| SEVA | 10.3 |
| RKKT | ≤ 0.25 |
| SLWN | ≤ 0.25 |
| RRRI | ≤ 0.25 |
| PERI | ≤ 0.25 |
| FFGE | ≤ 0.25 |
| YKRH | ≤ 0.25 |
| VSRE | ≤ 0.25 |
| VRMG | ≤ 0.25 |
| HGFC | ≤ 0.25 |
| SEMD | 1.79 |
| SEMI | 17.1 |
| SEWG | 17.3 |
| SPWG | ≤ 0.25 |
| SEVS | 20.4 |
| SLVS | 1.29 |
| SEMS | 14.3 |
| SEMK | 7.11 |
| SEMN | 4.75 |
| SQWG | ≤ 0.25 |
| SCVS | 3.13 |
| SEMQ | 8.89 |
| HDQV | ≤ 0.25 |
| HCLM | ≤ 0.25 |

| Variant | enrichment ratio |
| --- | --- |
| NDAA | ≤ 0.25 |
| NRLG | ≤ 0.25 |
| NMCH | ≤ 0.25 |
| HTPK | ≤ 0.25 |
| PDYQ | ≤ 0.25 |
| ANWA | ≤ 0.25 |
| HDKT | ≤ 0.25 |
| SAHC | ≤ 0.25 |
| SLVK | 1.38 |
| SEVK | 12.3 |
| SEMG | 21.5 |
| SEGS | 4.52 |
| SEKK | ≤ 0.25 |
| SEEG | 2.48 |
| EACH | 2.01 |
| FYVQ | ≤ 0.25 |
| GYNI | ≤ 0.25 |
| LYDQ | ≤ 0.25 |
| FPLV | ≤ 0.25 |
| FGLS | 8.38 |
| FGLV | 11.7 |
| FGLT | 9.94 |
| FGLA | 12.2 |
| QGLV | 7.45 |
| HKVW | ≤ 0.25 |

| Variant | enrichment ratio |
| --- | --- |
| VDRE | ≤ 0.25 |
| EAAG | ≤ 0.25 |
| TSSY | 14.6 |
| CVSY | ≤ 0.25 |
| NSSY | ≤ 0.25 |
| FSSY | 0.259 |
| CSSY | 17.5 |
| KSSY | ≤ 0.25 |
| KMIV | ≤ 0.25 |
| IVGD | ≤ 0.25 |
| TDFN | ≤ 0.25 |
| PLSM | ≤ 0.25 |
| CLSF | 10.1 |
| LNSM | 0.463 |
| ADSM | ≤ 0.25 |
| TNSM | 23.5 |
| AHSM | 4.11 |
| AKSM | 15.5 |
| CLSM | 22.7 |
| TLSM | 25.5 |
| SLSM | 8.94 |
| MNSM | 9.22 |
| VLSM | 0.436 |
